Screening data: PubChem, National Center for Advancing Translational Sciences (NCATS)
NS1 function inh = blocks influenza NS1 protein function; Potency, µM (doses to about 46.1 µM), without a hit: at the highest dose activity, positive = more growth; AID 2326; 0.4% of 270,000 active; calls by dose curve; note: potency is the fitted concentration of half-maximal effect; actives are rising curves; nearly all actives have a fitted effect of over 50% in size
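Growth recovery, yeast-based: influenza A NS1 expressed in S. cerevisiae causes slow growth, and suppressors are detected by OD600. The parent strain without NS1 is used as positive control.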
Pf growth 96h = inhibits malaria parasite growth, 96 h. P. falciparum luciferase reporter growth, 96 h. Potency, µM (doses to about 28.7 µM), inactives show at the top dose activity change, negative = inhibition, hits mostly inhibitors. 6.9% of 320,000 active; note: potency is the fitted concentration of half-maximal effect; % is set by controls: 0 for no effect and ±100 for the full control effect
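Infected RBCs, 2% Hct / 0.05% parasitemia final; luciferase-reporter P. falciparum; cpd 96 h, 37 C, 5% CO2; luciferase detection reagent; luminescence.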
Shiga toxin inh = inhibitors of Shiga toxin in Vero cells; Vero cells, Shiga toxin protein synthesis inhibition reporter; inhibition, % at 38.7 µM; 9.2% of 290,000 active; AID 2315; in the data active = inhibition mostly above about 28%, no sharp cut-off; inactive = mostly below about 43%; note: 0% is about no effect
Cycloheximide cs = affects cycloheximide protein synthesis inhibition readout, counter-screen. cell reporter, cycloheximide protein synthesis inhibition counterscreen. max response, %. 12% of 300,000 active; in the data active = max response mostly above about 13%, no sharp cut-off; inactive = mostly below about 14%; note: read at 38.3 µM for the half of the compounds with a filed dose; 0% is about no effect
Pf growth 48h = inhibits P. falciparum growth in the first generation, 48 h; Potency, µM (series often up to 28.7 µM), for inactives: top-dose activity change, negative = inhibition, usual class: inhibitors; AID 504832; 5.9% of 310,000 active; P. falciparum luciferase growth in erythrocytes, 48 h; note: potency is the fitted concentration of half-maximal effect; % is set by controls: 0 for no effect and ±100 for the full control effect
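Compounds are pin-transferred into medium, infected erythrocytes (2% hematocrit, 0.1% parasitemia final) are added, and plates sit one parasite generation at 37 C in 5% CO2. Detection reagent is then added and luminescence measured.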
Starred values were filed as active, the others as inactive; i = inactive; ? = inconclusive; . = not tested or not shown; [ ] = remark or other dose. Compounds with a hit are over-represented: about 21% of the library has one in this group of screens. Unless noted, calls come from the whole dose curve; as a rule, active = well fitted inhibition curve with a large enough effect; inconclusive = small, poorly fitted or top-dose-only effect, or another doubt; inactive = no such curve, though single readings can be large or run the other way.

SMILES	NS1 function inh	Pf growth 96h	Shiga toxin inh	Cycloheximide cs	Pf growth 48h
NS(=O)(=O)c1ccc(CCNCc2cc(Br)ccc2OCc2ccccc2)cc1	-2%	-18%	-16	-2	13µM*
Cn1ccnc1SCC(=O)NC1(C#N)CCCCC1	.	12%	.	.	55%
Cc1nccc2[nH]c(=O)c(C(=O)NC3CCN(Cc4ccccc4)CC3)cc12	26%	.	.	.	.
CC(C)c1ccc(CNc2ccc3c(c2)ncn3C)cc1	-9%	25%	104*	60*	17%
COc1ccc(CNC(=O)c2cc(C3CC3)on2)cc1	-11%	-16%	81	25*	.
CC(C)(C)N(NS(=O)(=O)c1ccc(F)cc1)c1ccccc1	-6%	45%	-3	1	32%
C[C@H](NC(=O)c1cc2c(cn1)[nH]c1ccccc12)C(=O)O	2%	13%	-15	-3	?
CC(C)C[C@@]12C(=O)N(c3cccc(Br)c3)C(=O)N1[C@H](c1ccc(F)cc1)[C@@H]1C(=O)N(C3CCCCC3)C(=O)[C@@H]12	.	?	.	.	1.9µM*
COCCCNc1nc2ccccc2nc1NS(=O)(=O)c1ccc(C)cc1C	-4%	1%	11	-3	9%
CCOP(=O)(c1ccc(N(C)C)cc1)C(O)c1ccc(OC)cc1 (stereo unspecified)	-2%	9%	3	-2	7%
O=C(O)COc1ccccc1/C=C1\SC(=S)N(c2cccnc2)C1=O	2%	?	-8	-4	52%
c1ccc(-c2nc(C3CCCCC3)no2)cc1	?	65%	45*	28*	45%
COc1ccc2nc(NC(=O)c3ccco3)sc2c1	-34%	-10%	60*	20*	7%
CCC(C)(C(=O)NC1CCCCC1)N(C(=O)CC1NC(=O)NC1=O)c1c(C)n(C)n(-c2ccccc2)c1=O (stereo unspecified)	.	-7%	22	-3	i
CC(C)(C)c1cc(C(=O)NNC(=O)Nc2cccc(Cl)c2)n(Cc2ccccc2)n1	0%	9.3µM*	-7	-1	?
COc1ccc(-n2cc(CNC3CCC(O)CC3)c(-c3cccc(F)c3)n2)cc1 (stereo unspecified)	0%	?	13	2	?
COc1ccc([N+](=O)[O-])cc1NCC(=O)Nc1cc(S(=O)(=O)N2CCCCC2)ccc1C	.	?	.	.	12µM*
CCOC(=O)N/N=C\c1ccc([N+](=O)[O-])s1	.	?	42	10	?
COc1ccc2c(=O)c(C)c(-c3ccccc3)oc2c1CN(C)C	.	?	.	.	-15%
O=c1ccc2ccccc2[nH]1	.	.	2	-5	.
COc1cc(C(=O)OCC(=O)NC(N)=O)cc(CN2C(=O)c3ccccc3C2=O)c1OC	5%	-12%	2	-4	.
c1ccc2oc(Cc3ccc(Cc4nc5ccccc5o4)cc3)nc2c1	2%	13µM*	14	-3	-26%
Cc1ccc(-n2c(P(C)(=O)O)nc3ccccc32)cc1	.	-5%	34	7	32%
C[C@@H]1O[C@@H](Oc2c(-c3cc(O)c(O)c(O)c3)oc3cc(O)cc(O)c3c2=O)[C@H](O)[C@H](O)[C@H]1O	4%	?	-7	-15	13µM*
Cc1ccc(-n2c(=O)cc(NCc3cccnc3)[nH]c2=O)cc1	2%	1.9µM*	12	-1	4%
SMILES	NS1 function inh	Pf growth 96h	Shiga toxin inh	Cycloheximide cs	Pf growth 48h
CCN1CCN(CC(=O)c2c(C)n(Cc3ccccc3)c3ccc(OC)cc23)CC1	14%	.	-10	-3	?
CCn1cc(/C=C/C(=O)c2ccc(O)cc2)c(C)n1	5%	141%	15	13*	38%
Cc1ccc(S(=O)(=O)N2CCCC2c2cccnc2)cc1 (stereo unspecified)	-2%	3%	-3	5	?
Cc1nn(C)cc1/C=C/C(=O)c1ccccc1	-101%	.	65*	28*	159%
CN=c1scc(-c2ccccc2Br)n1/N=C/c1ccc[nH]1	.	102%	86*	29*	163%
COc1ccc(-c2ccc(SCc3ccccn3)nn2)cc1OC	.	2.6µM*	35	29*	3%
c1ccc(Cc2nc3ccccc3[nH]2)cc1	-16%	?	-3	-3	-3%
COC(=O)C1=C(c2ccc(Cl)c(C(F)(F)F)c2)C[C@@H]2CC[C@H]1N2C(=O)NCc1ccc2c(c1)OCO2	.	32%	.	.	?
O=C(Oc1ccc(C(=S)N2CCC(O)CC2)cc1)c1ccc(Cl)cc1	-2%	-28%	35	37*	-1%
CSCc1nc2sc(C(=O)Nc3nc(C)cs3)c(C)c2c(=O)[nH]1	.	84%	117	33*	80%
CC1=C(C(=O)OC(C)C)C(C)NC(=O)N1 (stereo unspecified)	0%	9.3µM*	1	2	0%
O=C(Nc1ccc2ccccc2c1)c1nn(C23CC4CC(CC(C4)C2)C3)cc1Br	2%	?	-7	10	?
CN(C)c1ccc(CNn2cnnc2SCc2ccccc2F)cc1	-18%	.	37*	25*	15%
Cc1ccc(C(=O)N2CCCC(C(=O)c3ccc(Oc4ccccc4)cc3)C2)cn1 (stereo unspecified)	-33%	8.3µM*	-6	-2	-15%
O=C(NCCN1CCOCC1)C1CC(=O)N(c2ccc(F)cc2)C1 (stereo unspecified)	-4%	-10%	-6	-7	12%
O=C(NCC(c1ccco1)N1CCc2ccccc2C1)c1ccccc1 (stereo unspecified)	.	55%	.	.	-10%
O=C(Cc1ccsc1)NCC(=O)Nc1ccc(F)c(F)c1	12%	?	-16	-1	-6%
CCOCc1cc(CN2CCC(CCC(=O)NC3CC3)CC2)ccc1OC	-3%	9.3µM*	0	-2	3%
CC(C)N(c1ccccc1)c1ccc(NC(=O)CCl)cc1	.	10µM*	-7	0	10µM*
COc1cc2c(=O)n(CCCN3CCOCC3)c(=S)[nH]c2c(OC)c1OC	-5%	-14%	-9	-2	14%
O=C(Nc1cccc(C(=O)O)c1)/C(=C/c1ccc([N+](=O)[O-])cc1)NC(=O)c1ccccc1	12%	21%	-9	-6	24%
Cc1cccn2c(=O)c3c(nc12)N1CCCCC1C1(C3)C(=O)N(C)C(=O)N(C)C1=O (stereo unspecified)	-3%	2.9µM*	-3	1	?
O=C(O)c1cc2cccc(S(=O)(=O)N3CCCCC3)c2cc1O	-5%	20%	-7	-4	0%
CN1CCN(C(=O)CCS(=O)(=O)c2cc3c(cc2Cl)NC(=O)CO3)CC1	-7%	48%	18	-1	5%
CC(NC(=O)CSc1nc2sc3c(c2c(=O)n1-c1ccccc1)CCCC3)c1ccccc1 (stereo unspecified)	11%	-25%	-4	-1	12µM*
SMILES	NS1 function inh	Pf growth 96h	Shiga toxin inh	Cycloheximide cs	Pf growth 48h
CC(C)[C@@]1(NC(=O)[C@@H]2C[C@@H]3c4cccc5[nH]cc(c45)C[C@H]3N(C)C2)O[C@@]2(O)[C@@H]3CCCN3C(=O)[C@H](Cc3ccccc3)N2C1=O	-1%	1.9µM*	-3	-2	1.9µM*
Cc1ccc(C(OCC(O)CNCc2ccc(F)cc2)c2ccccc2)cc1 (stereo unspecified)	6%	4.7µM*	-6	-8	.
CN1CCN(C(=O)C2CCCN(c3ncnc4c3nc3n4CCCCC3)C2)CC1 (stereo unspecified)	-12%	1%	-3	-3	?
CC1CCN(C(=O)c2cc(-c3ccc4c(c3)OCO4)on2)CC1	-18%	9%	41*	28*	183%
Cn1cnc([N+](=O)[O-])c1S(=O)(=O)c1ccc(Cl)cc1	-62%	-2%	10	-3	2%
Cc1ccc(N2CCN(C(=O)C3CCC(=O)N(Cc4ccc(Cl)cc4)C3)CC2)c(C)c1 (stereo unspecified)	-27%	-12%	-2	-1	?
